Test results: PubChem BioAssay AID893 (National Center for Advancing Translational Sciences (NCATS), 2007)
Among all 75,000 compounds or so, about 5,700 (7.6%) were called active. A call without a number means that no potency is given here. Another 7% or so got no clear call; they are omitted. The call rests on the fitted dose curve; in most records, active means well fitted inhibition curve with a large enough effect; inconclusive means small, poorly fitted or top-dose-only effect; inactive means no such curve, though single readings can be large or run the other way. For the sample, actives were picked, then their nearest neighbours and some compounds at random.

Each compound was assayed against 3-hydroxyacyl-CoA dehydrogenase type-2 (Homo sapiens) (UniProt Q99714) (assay: qHTS Assay for Inhibitors of HSD17B4, hydroxysteroid (17-beta) dehydrogenase 4). Conditions: recombinant HSD17B10, NADH fluorescence kinetic; series mostly up to 57.1 µM.
How it was run: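 20 nM HADH2, pH 9.0 Tris/Tween; cpd preinc 15 min RT; start w/ 1 mM NAD+ + 90 uM b-hydroxybutyryl-CoA; kinetic fluor ex360/em450 q30s x 4 min; delta last-first.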
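Further: the protocol describes HADH2 (HSD17B10) and not the HSD17B4 of the title; nearly all actives have a fitted effect of over 70% in size.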
Potency means the concentration at half of the fitted maximal effect.

Row | Compound | Potency | activity change, negative = inhibition
1 | CCCCOc1ccc(-c2ncc(C(=O)OCC)c(N)n2)cc1 | 31.6 µM (active) | 
2 | COCc1nc2ccccc2n1Cc1ccccc1Br | inactive | 
3 | O=C(CCCN1C(=O)C2C3C=CC(C3)C2C1=O)N1CCN(c2ccccc2)CC1 (stereo not given) | inactive | 
4 | CN(CCOc1ccc(CC2SC(=O)NC2=O)cc1)c1ccccn1 (stereo not given) | 31.6 µM (active) | 
5 | CCOC(=O)c1cc(-c2nnc(-c3cc(OC)c(OC)c(OC)c3)o2)c(C)nc1C | 31.6 µM (active) | 
6 | COC(=O)c1ccc(C2NC(=O)NC(C)=C2C(=O)N(C)C)cc1 (stereo not given) | inactive | 
7 | CCOc1ccc2nc(SC(CC)C(=O)Nc3cc(C)on3)sc2c1 (stereo not given) | inactive | 
8 | COc1ccccc1OCCOc1ccc(/C=N/n2cnnc2)cc1 | inactive | 
9 | CO[C@H]1COC(=O)[C@@H](C)NC(=O)C/C=C\[C@@H](C)[C@H](OC)COC(=O)C/C=C\[C@@H]1C |  | -0.943% [at 11.4 µM] (inactive)
10 | COc1ccc(S(=O)(=O)N(CCCN2CCCC2=O)Cc2cc3c(C)ccc(C)c3[nH]c2=O)cc1 | inactive | 
11 | COc1ccc(OC)c2[nH]c(=O)c(CCNC(=O)C(C)(C)C)cc12 | inactive | 
12 | CC(C)CO | inactive | 
13 | CC(C)OC(=O)C(C#N)c1nc2ccccc2nc1N1CCN(Cc2ccccc2)CC1 (stereo not given) | inactive | 
14 | CC(=O)Nc1ccc(N2CCOCC2)c(C(=O)Nc2cccc(C)c2)c1 | inactive | 
15 | CCCCC(CC)CN (stereo not given) | inactive | 
16 | O=C(O)c1ccc(C(=O)O)c2c(C(=O)O)ccc(C(=O)O)c12 |  | -1.54% [at 11.4 µM] (inactive)
17 | COc1cc(-c2nc(S(=O)(=O)c3ccc(Cl)cc3)c(N(C)C)o2)cc(OC)c1OC | inactive | 
18 | Cc1cccn2c(=O)c3cc(C(=O)NCc4ccccn4)n(C)c3nc12 | 3.16 µM (active) | 
19 | O=C1CC(c2ccccc2)C(=O)N1c1cccc(O)c1 (stereo not given) | inactive | 
20 | COc1ccc2[nH]cc(CCNc3ncnc4ccc(-c5ccc(C(=O)N(C)C)cc5)cc34)c2c1 | inactive | 
21 | O=C(C(Cc1ccccc1)n1cccc1)N1CCN(C2CCCCC2)CC1 (stereo not given) | inactive | 
22 | CC1(C)CC(=O)C(C=NCCC2=CCCCC2)=C(O)C1 | 31.6 µM (active) | 
23 | CCCn1nnc2sc3c(c2c1=O)CCC(C)C3 (stereo not given) | inactive | 
24 | O=C1NC(c2cc3c(cc2Cl)OCO3)Oc2ccccc21 (stereo not given) | 31.6 µM (active) | 
25 | O=C(c1cccc(S(=O)(=O)N2CCOCC2)c1)N1CCOCC1 | inactive | 

Row | Compound | Potency | activity change, negative = inhibition
26 | Cc1cc(Cl)c(S(=O)(=O)NCC2CCCO2)cc1OCC(N)=O (stereo not given) | inactive | 
27 | Cn1cccc1C(=O)NC(=O)COC(=O)Cc1coc2ccc3ccccc3c12 | 31.6 µM (active) | 
28 | O=C1CCc2cc(S(=O)(=O)N3CCC(C(=O)NCc4ccccc4Cl)CC3)ccc2N1 | inactive | 
29 | Cc1ccc(NC(=O)CCNS(=O)(=O)c2ccc3c(c2)oc(=O)n3C)cc1C | inactive | 
30 | CCOC(=O)c1cn(CC(=O)Nc2ccc(C(C)C)cc2)nn1 | inactive | 
31 | COc1cc(NC(=O)N2CCOCC2)cc(OC)c1 | inactive | 
32 | CNc1cc(-c2c(C)noc2C)ncn1 | inactive | 
33 | COC(=O)C1=CN(C)C=C(C(=O)OC)C1c1ccc(Cl)cc1Cl | 31.6 µM (active) | 
34 | COc1ccc(CCNC(=O)C2CCN(c3nn4c(=O)cc(C)nc4s3)CC2)cc1OC | inactive | 
35 | Cc1ccc2c(c1)c1ncn(CCC3=CCCCC3)c(=O)c1n2C | 31.6 µM (active) | 
36 | CCCCCC(=O)Nc1ccc2oc(-c3ccncc3)nc2c1 | 31.6 µM (active) | 
37 | Cc1cc(NC(=O)CN2CCC(O)(c3cccc(F)c3)CC2)no1 | inactive | 
38 | COc1ccccc1N1CCN(CCN2C(=O)c3ccccc3C(C)(C)C2=O)CC1 | inactive | 
39 | Cc1cc(C)c2c(n1)nn1c(N3CCOCC3)cc(C)nc21 | 12.6 µM (active) | 
40 | O=c1cc(-c2ccccc2)[nH]c2nc(Cl)ccc12 | 7.94 µM (active) | 
41 | COc1ccc(N2C(=O)C3CCCN3C2c2cc(OC)c(OC)cc2OC)cc1 (stereo not given) | inactive | 
42 | O=C(Cn1nnc(-c2ccccc2)n1)NCc1ccc2c(c1)OCO2 | inactive | 
43 | CCOC(=O)c1nc(-c2ccc3c(c2)OCO3)[nH]c1C | 20 µM (active) | 
44 | O=C(CSc1nc(-c2ccco2)cc(C(F)(F)F)n1)NCc1cccs1 | inactive | 
45 | CCCN(CCC)CCNC(=O)c1cc2c(C)nc3ccccc3c2o1 | inactive | 
46 | Cc1ccc(-c2cc(C(F)(F)F)n3nc(C(=O)N4CCCC4)cc3n2)cc1 | 20 µM (active) | 
47 | CCC1=C(OC(=O)N(CC)CC)N2C(=O)OC(=NCCc3c[nH]c4ccccc34)[C@]2(C)[C@H]2C1=CC[C@H]1C(=O)N(CC)C(=O)[C@H]12 | inactive | 
48 | Cc1ccc(S(=O)(=O)NCC(=O)N(CC(=O)NC2CCCCC2)Cc2ccco2)cc1 | inactive | 
49 | CN1C(=O)c2ccccc2C(C(=O)NCCCN2CCCC2)C1c1c[nH]c2ccccc12 (stereo not given) | inactive | 
50 | Cc1nc(C)c(C(=O)Nc2cccc(C)c2C)o1 | inactive | 
